Laboratory results published in PubChem BioAssay.
Active and inactive are the calls of the source.

How the values were obtained:
[1] = test system: PRMT1 (protein arginine N-methyltransferase 1); assay: PRMT1 binders on small-molecule microarrays, primary screen, biochemical, small-molecule microarray, 635 nm fluorescence (AID 1088); settings: small-molecule microarray binding, higher = more signal;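 also: binding of Prmt1 protein to compounds spotted on small-molecule microarray slides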
[2] = yeast growth modulation, basal conditions, primary screen, YJM789 clinical isolate, OD600, 24 h (AID 1089);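 also: growth of clinical yeast isolate S. cerevisiae YJM 789 seeded 1000 cells per well; test concentration not given here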; settings: S. cerevisiae YJM789 growth, higher = more signal, called active from +8 up or from −8 down
[3] = fission yeast growth modulation, primary screen, strain 972, OD600, 24 h, no modulator (AID 1090);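 also: basal condition with compound alone and no growth modifier present; test concentration not given here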; settings: S. pombe 972 growth, higher = more signal, called active from +8 up or from −8 down
[4] = S. cerevisiae growth modulation with rapamycin, primary screen, strain BY4716, OD600, 96 h (AID 1091); settings: higher = more signal, called active from +8 up or from −8 down; also: test concentration not given here
[5] = target: Torsin-1A-interacting protein 2 (Homo sapiens) (UniProt Q8NFQ8); assay: LULL1 binders on small-molecule microarray, primary screen, cell lysate, human LULL1 lysate, 635/667 nm fluorescence (AID 1092); settings: hLULL1 lysate binding, 635 nm fluorescence, higher = more signal;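 also: probe is lysate of COS7 cells overexpressing human LULL1; score merges per-feature 667 nm fluorescence with signal-to-noise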
Sequence of Torsin-1A-interacting protein 2 (Homo sapiens) (Q8NFQ8 whole entry, looked up): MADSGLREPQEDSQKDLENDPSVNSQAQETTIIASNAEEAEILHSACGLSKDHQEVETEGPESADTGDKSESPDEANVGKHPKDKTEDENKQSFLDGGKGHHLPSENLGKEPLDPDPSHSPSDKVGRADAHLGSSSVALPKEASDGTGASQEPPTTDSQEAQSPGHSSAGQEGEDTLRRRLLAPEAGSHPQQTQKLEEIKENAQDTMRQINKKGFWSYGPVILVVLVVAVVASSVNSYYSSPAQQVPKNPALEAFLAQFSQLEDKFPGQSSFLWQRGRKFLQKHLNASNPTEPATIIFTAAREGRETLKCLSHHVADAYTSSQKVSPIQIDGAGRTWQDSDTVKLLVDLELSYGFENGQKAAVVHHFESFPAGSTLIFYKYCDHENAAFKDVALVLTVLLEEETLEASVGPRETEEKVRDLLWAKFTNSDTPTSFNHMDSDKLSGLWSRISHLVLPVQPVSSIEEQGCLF

[6] = E. coli growth modulation, two-sided OD650, primary screen, E. coli filamentation project, strain DRC41, 24 h (AID 1093); settings: OD650, 24 h, higher = more signal, called active from +8 up or from −8 down;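 also: MC1000 strain lacking acrAB efflux and sulA so SOS filamentation is blocked; test concentration not given here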
[7] = small-molecule microarray binders of probe aLefty2, primary screen, biochemical, biotinylated probe, 635/667 nm fluorescence (AID 1094); settings: higher = more signal;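 also: score merges spot fluorescence near 667 nm with spot signal-to-noise ratio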
[8] = test system: Noggin (protein binding on small-molecule microarray); assay: Noggin binders on small-molecule microarray, primary screen, biochemical, 635/667 nm fluorescence (AID 1095); settings: 635 nm fluorescence, higher = more signal;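 also: score merges 667 nm feature fluorescence with signal to noise over triplicate slides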
[9] = target: Neurogenic locus notch homolog protein 3 (Homo sapiens) (UniProt Q9UM47); assay: NOTCH3 binders on small-molecule microarray, primary screen, biochemical, 635/667 nm fluorescence (AID 1096); settings: NOTCH3 binding, 635 nm fluorescence, higher = more signal
Sequence of Neurogenic locus notch homolog protein 3 (Homo sapiens) (Q9UM47 whole entry, looked up): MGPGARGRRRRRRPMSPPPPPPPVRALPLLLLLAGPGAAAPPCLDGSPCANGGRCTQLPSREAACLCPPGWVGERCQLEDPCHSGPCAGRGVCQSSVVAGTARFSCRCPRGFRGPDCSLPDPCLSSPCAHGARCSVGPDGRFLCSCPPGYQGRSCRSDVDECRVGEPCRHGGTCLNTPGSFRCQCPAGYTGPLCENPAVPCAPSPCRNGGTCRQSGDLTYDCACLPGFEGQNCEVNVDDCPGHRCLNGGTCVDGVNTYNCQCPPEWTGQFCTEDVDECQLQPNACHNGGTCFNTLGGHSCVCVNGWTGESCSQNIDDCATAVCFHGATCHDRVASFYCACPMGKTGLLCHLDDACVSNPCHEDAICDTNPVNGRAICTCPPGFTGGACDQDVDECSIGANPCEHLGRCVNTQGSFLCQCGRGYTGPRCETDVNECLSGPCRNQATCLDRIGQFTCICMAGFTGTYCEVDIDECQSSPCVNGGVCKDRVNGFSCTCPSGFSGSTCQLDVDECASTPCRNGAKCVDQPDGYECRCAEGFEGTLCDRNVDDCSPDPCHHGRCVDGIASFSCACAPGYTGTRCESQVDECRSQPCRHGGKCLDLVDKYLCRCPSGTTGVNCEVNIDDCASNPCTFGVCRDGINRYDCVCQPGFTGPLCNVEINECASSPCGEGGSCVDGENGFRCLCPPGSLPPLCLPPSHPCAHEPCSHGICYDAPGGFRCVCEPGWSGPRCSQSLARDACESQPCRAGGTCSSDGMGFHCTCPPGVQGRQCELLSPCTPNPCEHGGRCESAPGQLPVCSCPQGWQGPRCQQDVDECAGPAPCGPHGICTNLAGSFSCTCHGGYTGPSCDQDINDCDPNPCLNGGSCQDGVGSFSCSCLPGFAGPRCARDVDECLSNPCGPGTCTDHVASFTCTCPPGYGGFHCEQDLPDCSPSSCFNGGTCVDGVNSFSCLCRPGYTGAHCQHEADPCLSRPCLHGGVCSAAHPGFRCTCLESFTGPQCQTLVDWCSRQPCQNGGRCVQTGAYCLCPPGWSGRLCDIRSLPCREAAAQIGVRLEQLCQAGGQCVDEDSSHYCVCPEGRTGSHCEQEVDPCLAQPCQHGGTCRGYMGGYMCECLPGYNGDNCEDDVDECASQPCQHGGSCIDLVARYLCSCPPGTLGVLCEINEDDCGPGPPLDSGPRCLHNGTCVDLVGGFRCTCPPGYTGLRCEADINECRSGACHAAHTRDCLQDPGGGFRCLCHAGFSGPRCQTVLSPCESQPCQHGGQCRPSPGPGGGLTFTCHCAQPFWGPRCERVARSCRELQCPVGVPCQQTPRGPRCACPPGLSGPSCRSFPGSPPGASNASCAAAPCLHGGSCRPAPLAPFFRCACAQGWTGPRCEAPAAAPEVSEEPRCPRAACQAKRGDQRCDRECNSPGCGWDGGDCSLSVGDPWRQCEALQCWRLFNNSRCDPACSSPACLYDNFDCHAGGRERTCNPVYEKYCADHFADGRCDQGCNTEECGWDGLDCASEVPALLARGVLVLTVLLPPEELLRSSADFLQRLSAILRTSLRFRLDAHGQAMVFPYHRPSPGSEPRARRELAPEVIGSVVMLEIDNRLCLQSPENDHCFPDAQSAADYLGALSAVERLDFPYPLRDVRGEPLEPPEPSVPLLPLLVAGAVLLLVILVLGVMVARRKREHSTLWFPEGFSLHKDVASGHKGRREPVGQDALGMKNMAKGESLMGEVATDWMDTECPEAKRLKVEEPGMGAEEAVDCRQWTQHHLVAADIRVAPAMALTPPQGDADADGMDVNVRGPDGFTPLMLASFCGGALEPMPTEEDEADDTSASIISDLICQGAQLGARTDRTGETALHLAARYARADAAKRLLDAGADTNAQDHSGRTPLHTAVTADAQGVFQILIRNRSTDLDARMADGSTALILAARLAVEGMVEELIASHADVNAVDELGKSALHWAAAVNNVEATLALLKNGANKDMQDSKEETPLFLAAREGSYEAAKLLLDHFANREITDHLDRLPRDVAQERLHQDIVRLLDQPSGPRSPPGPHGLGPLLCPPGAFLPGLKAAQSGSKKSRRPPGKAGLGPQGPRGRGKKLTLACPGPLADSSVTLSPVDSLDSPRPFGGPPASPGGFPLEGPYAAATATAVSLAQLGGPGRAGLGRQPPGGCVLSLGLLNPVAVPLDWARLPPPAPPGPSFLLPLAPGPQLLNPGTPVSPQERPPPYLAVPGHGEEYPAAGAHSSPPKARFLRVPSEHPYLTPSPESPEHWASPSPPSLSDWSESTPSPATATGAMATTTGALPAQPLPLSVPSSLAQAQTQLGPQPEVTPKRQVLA

[10] = small-molecule microarray binders of probe aEGFR, primary screen, biochemical, biotinylated probe, 635/667 nm fluorescence (AID 1097); settings: higher = more signal;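 also: probe is a biotinylated anti-EGFR antibody binding compounds printed on slides; score combines fluorescence near 667 nm and signal to noise of each spot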
[11] = test system: Plasmodium falciparum Sir2 (PF13_0152, Sir2A); assay: pfSir2 binders on small-molecule microarrays, primary screen, biochemical, small-molecule microarray, 635 nm fluorescence (AID 1098); settings: small-molecule microarray binding, fluorescence 635 nm; higher = more signal;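 also: score merges spot fluorescence intensity with its signal-to-noise ratio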
[12] = small-molecule microarray binders of probe aDKK1, primary screen, biochemical, biotinylated probe, 635/667 nm fluorescence (AID 1099); settings: higher = more signal;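 also: score merges 667nm spot fluorescence with signal to noise across triplicate slides; reference of the scale not given here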
[13] = small-molecule microarray binders of probe aCHRDL2, primary screen, biochemical, biotinylated probe, 635/667 nm fluorescence (AID 1100); settings: higher = more signal
[14] = splicing luciferase reporter signal modulators, primary screen, spliceosome inhibition project, cell-based, HEK293, splice +/- reporter (AID 1101); settings: luminescence, 24 h, higher = more signal, called active from +8 up or from −8 down;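 also: HEK293 cells carrying a splicing-competent luciferase reporter gene; test concentration not given here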
[15] = target: Fibroblast growth factor 10 (Homo sapiens) (UniProt O15520); assay: FGF10 binders on small-molecule microarrays, primary screen, biochemical, small-molecule microarray, 635 nm fluorescence (AID 1102); settings: FGF10 binding, fluorescence 635 nm, higher = more signal
Sequence of Fibroblast growth factor 10 (Homo sapiens) (O15520 whole entry, looked up): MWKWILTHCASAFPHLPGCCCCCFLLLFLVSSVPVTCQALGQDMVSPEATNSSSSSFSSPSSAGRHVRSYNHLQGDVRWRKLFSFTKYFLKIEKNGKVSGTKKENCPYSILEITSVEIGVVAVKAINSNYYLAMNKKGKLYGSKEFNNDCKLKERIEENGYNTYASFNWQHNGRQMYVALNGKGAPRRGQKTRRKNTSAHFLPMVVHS

[16] = test system: glycogen synthase kinase-3 (GSK3A per assay name; protocol says GSK3B); assay: GSK3 binders on small-molecule microarrays, primary screen, biochemical, small-molecule microarray, 635 nm fluorescence, GSK3A (AID 1103); settings: small-molecule microarray binding, fluorescence 635 nm; higher = more signal; also: the record names both GSK3A and GSK3B
[17] = target: Epidermal growth factor receptor (Homo sapiens) (UniProt P00533); assay: EGFR binders on small-molecule microarrays, primary screen, biochemical, small-molecule microarray, 635 nm fluorescence (AID 1104); settings: EGFR binding, higher = more signal;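 also: score merges 667 nm emission intensity with spot signal to noise over triplicate slides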
Sequence of Epidermal growth factor receptor (Homo sapiens) (P00533 whole entry, looked up): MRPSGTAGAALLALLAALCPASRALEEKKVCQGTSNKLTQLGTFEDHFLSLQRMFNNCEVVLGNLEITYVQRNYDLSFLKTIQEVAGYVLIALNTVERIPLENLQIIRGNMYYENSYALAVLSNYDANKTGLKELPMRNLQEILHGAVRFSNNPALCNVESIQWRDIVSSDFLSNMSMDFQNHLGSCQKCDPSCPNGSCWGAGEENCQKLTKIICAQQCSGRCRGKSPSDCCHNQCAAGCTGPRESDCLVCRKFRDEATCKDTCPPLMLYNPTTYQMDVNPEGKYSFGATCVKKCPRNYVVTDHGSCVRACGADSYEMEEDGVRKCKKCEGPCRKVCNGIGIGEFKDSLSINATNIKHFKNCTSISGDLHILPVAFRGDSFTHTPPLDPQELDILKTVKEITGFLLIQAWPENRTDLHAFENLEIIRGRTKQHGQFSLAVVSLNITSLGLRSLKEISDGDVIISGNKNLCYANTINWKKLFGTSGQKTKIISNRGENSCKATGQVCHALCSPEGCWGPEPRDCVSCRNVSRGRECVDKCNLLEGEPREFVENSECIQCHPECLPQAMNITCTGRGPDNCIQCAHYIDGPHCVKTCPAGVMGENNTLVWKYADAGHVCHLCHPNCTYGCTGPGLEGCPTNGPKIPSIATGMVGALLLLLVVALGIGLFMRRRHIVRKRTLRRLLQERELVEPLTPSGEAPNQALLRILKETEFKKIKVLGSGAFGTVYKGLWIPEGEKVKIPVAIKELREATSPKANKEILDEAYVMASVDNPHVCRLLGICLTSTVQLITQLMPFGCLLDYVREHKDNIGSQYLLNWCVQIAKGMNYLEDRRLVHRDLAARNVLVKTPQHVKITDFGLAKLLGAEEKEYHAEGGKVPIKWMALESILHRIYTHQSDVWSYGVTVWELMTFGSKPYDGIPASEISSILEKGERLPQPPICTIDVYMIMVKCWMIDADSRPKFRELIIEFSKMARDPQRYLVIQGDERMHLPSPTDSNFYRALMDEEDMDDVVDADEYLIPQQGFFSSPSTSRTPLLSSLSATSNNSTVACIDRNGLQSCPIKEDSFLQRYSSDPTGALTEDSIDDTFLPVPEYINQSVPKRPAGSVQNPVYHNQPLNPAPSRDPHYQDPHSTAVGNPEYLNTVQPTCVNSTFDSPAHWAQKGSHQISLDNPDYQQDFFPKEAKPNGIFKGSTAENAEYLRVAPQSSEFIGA

[18] = target: Follistatin-related protein 3 (Homo sapiens) (UniProt O95633); assay: FSTL3 binders on small-molecule microarrays, primary screen, biochemical, small-molecule microarray, 635 nm fluorescence (AID 1105); settings: FSTL3 binding, higher = more signal;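 also: score merges emission near 667 nm and signal to noise per printed spot across three slides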
Sequence of Follistatin-related protein 3 (Homo sapiens) (O95633 whole entry, looked up): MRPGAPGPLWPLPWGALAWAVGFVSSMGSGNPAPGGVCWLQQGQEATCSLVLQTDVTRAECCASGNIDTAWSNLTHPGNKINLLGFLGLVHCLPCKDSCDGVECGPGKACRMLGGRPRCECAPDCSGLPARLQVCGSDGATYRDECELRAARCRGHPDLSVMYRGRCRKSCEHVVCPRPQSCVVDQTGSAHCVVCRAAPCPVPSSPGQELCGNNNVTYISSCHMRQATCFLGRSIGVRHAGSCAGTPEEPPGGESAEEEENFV

[19] = target: Dickkopf-related protein 1 (Homo sapiens) (UniProt O94907); assay: DKK1 binders on small-molecule microarrays, primary screen, biochemical, small-molecule microarray, 635 nm fluorescence scan (AID 1106); settings: DKK1 binding, higher = more signal;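 also: score merges emission near 667 nm with signal to noise over three replicate slides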
Sequence of Dickkopf-related protein 1 (Homo sapiens) (O94907 whole entry, looked up): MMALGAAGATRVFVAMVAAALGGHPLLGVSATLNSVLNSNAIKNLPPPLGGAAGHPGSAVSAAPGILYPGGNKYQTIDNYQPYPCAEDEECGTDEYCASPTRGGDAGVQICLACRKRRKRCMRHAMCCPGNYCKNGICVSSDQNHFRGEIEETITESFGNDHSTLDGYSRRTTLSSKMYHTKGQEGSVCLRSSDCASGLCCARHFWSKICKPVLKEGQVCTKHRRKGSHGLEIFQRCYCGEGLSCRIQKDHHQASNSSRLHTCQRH

[20] = test system: Inhibin beta A chain (activin A); assay: INHBA (activin A) binders on microarrays, primary screen, biochemical, small-molecule microarray, 635 nm fluorescence scan (AID 1107); settings: small-molecule microarray binding, higher = more signal;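 also: mouse activin A protein probed at 4.33 µg/mL on printed slides; score merges bound-protein fluorescence near 667 nm with spot signal-to-noise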

| SMILES | composite z-score [1] | z-score [2] | z-score [3] | z-score [4] | composite z-score [5] | z-score [6] | composite z-score [7] | composite z-score [8] | composite z-score [9] | composite z-score [10] | composite z-score [11] | composite z-score [12] | composite z-score [13] | z-score [14] | composite z-score [15] | composite z-score [16] | composite z-score [17] | composite z-score [18] | composite z-score [19] | composite z-score [20] |
| --- | --- | --- | --- | --- | --- | --- | --- | --- | --- | --- | --- | --- | --- | --- | --- | --- | --- | --- | --- | --- |
| COc1ccc(CCNC(=O)[C@@H]2c3ccccc3C(=O)N(c3ccc(C)cn3)[C@H]2c2ccc(CO)cc2)cc1 | 0.11 | -1.5 (inactive) | -0.436 (inactive) | -1.15 (inactive) | 3.23 | 0.604 (inactive) | 0.121 | -1.16 | -1.21 | -0.404 | 1.73 | 0.263 | 1.19 | -0.403 (inactive) | -1.06 | -0.37 | -1.68 | -1.16 | -2.4 | -0.082 |
| O=C1[C@H]2[C@H]3[C@H](O)[C@H](O)CC(=NOC[C@@H](O)COCc4ccco4)[C@@H]3CC[C@H]2C(=O)N1c1ccc(F)cc1F | 0.601 | -0.236 (inactive) | 0.0766 (inactive) | -1.25 (inactive) | -1.34 | 0.363 (inactive) | -0.223 | 1.01 | 0.0986 | -0.0828 | 0.365 | -0.399 | -0.712 | 0.237 (inactive) | 0.579 | 0.318 | 0.931 | 0.499 | 0.671 | 0.574 |
| C[C@@H](c1ccccc1)N1C(=O)[C@H]2[C@H]3[C@H](O)[C@H](O)CC(=NOC[C@@H](O)COCc4ccco4)[C@@H]3CC[C@H]2C1=O | -0.291 | 0.539 (inactive) | 0.37 (inactive) | 1.3 (inactive) | 0.304 | 0.181 (inactive) | -0.217 | -1.01 | -1.1 | -0.221 | 0.693 | -0.349 | -0.402 | -0.115 (inactive) | -0.953 | -0.468 | -0.0809 | -1.31 | -1.03 | -0.365 |
| CO[C@H]1COC(=O)[C@@H]2CCCN2C(=O)[C@@H](C)COC(=O)CC=C[C@@H]1C | 1.47 | -0.62 (inactive) | 0.0569 (inactive) | -1.53 (inactive) | -0.652 | 0.264 (inactive) | -0.238 | 0.927 | 0.665 | 0.0082 | 0.474 | -0.342 | -0.919 | 0.00841 (inactive) | 0.618 | 1.05 | 1.15 | 1.11 | 1.1 | -0.24 |
| Cc1ccc(S[C@]2(C(=O)NCC(F)(F)F)CC(=O)N(Cc3ccccc3Cl)[C@@H]2c2ccc(CO)cc2I)cc1 | 1.33 | 0.294 (inactive) | -3.18 (inactive) | 1.06 (inactive) | 2.34 | 0.492 (inactive) | -0.0998 | -1.07 | -0.573 | -0.284 | 1.23 | 0.122 | 0.828 | -1.34 (inactive) | -0.798 | -0.457 | -1.15 | -0.978 | -1.05 | 0.117 |
| COc1ccc([Si](C)(C)[C@H]2[C@H](CCO)O[C@@]3(C(=O)N(Cc4cccc(NC(=O)[C@H](C)O)c4)c4ccccc43)[C@@H]2C)cc1 | 1.54 | 1.62 (inactive) | 0.562 (inactive) | 7.56 (inactive) | 2.47 | 1.24 (inactive) | -0.0664 | 1.24 | 1.09 | -0.013 | 1.01 | -0.146 | -0.026 | -2.55 (inactive) | 1.01 | 0.738 | 0.382 | 0.901 | 0.507 | 0.106 |
| C=C(/C(=C/C[C@H](OC(=O)c1ccncc1)c1ccc(OCCO)cc1)c1cnc2ccccc2c1)C(C)C | 1.55 | -0.442 (inactive) | -1.82 (inactive) | 0.706 (inactive) | 1.12 | -0.13 (inactive) | -0.0985 | 1.48 | 1.03 | -0.0251 | 0.933 | -0.196 | -0.163 | 0.215 (inactive) | 1.61 | 1.07 | 1.07 | 1.38 | 0.856 | 1.7 |
| Cc1cc(C)c(-c2cc([C@H](C)ON=C3[C@H]4CCn5c(=O)n(-c6ccccc6)c(=O)n5[C@H]4[C@H](O)[C@@H]4O[C@H]34)on2)c(C)c1 | 0.432 | 0.566 (inactive) | -1.84 (inactive) | 0.0884 (inactive) | 1.83 | 0.771 (inactive) | -0.133 | 0.627 | 0.766 | -0.0978 | 0.167 | -0.255 | -0.48 | 2.01 (inactive) | 0.501 | 0.253 | 0.377 | 0.801 | 0.88 | -0.0289 |
| CO[C@@H]1COC(=O)[C@@H]2CCCN2C(=O)[C@@H](C)COC(=O)[C@H](COCc2ccccc2)NC(=O)CC=C[C@H]1C | 0.705 | 0.953 (inactive) | 0.263 (inactive) | 0.458 (inactive) | 0.445 | -1.99 (inactive) | -0.236 | 0.529 | 0.554 | -0.198 | 0.385 | -0.559 | -0.664 | -0.425 (inactive) | 0.613 | 0.575 | 0.239 | 0.478 | 0.356 | -0.235 |
| C[C@@H](c1ccccc1)N1C(=O)[C@H]2[C@H]3[C@H](O)C=CC(=O)[C@@H]3CC[C@H]2C1=O | 0.595 | -0.432 (inactive) | -0.271 (inactive) | -0.402 (inactive) | -0.309 | 0.372 (inactive) | -0.252 | 0.421 | 0.698 | -0.0649 | -0.0301 | -0.293 | -0.674 | 0.432 (inactive) | 0.373 | 0.606 | 0.54 | 0.699 | 0.557 | 0.25 |
